Assay results taken from PubChem BioAssay (NCI).
About 79,000 compounds went through this panel and 15% of them were active in at least one assay; those are over-represented in the sample as a whole. Unmarked numbers belong to inactive results. Active and inactive are the calls of the source. No stated cut-off is given here; in the data, active means growth inhibition above about 70%; inactive means the rest. Where a SMILES comes first, the peptide text is derived from it. The star is where a group is joined. Boc = CC(C)(C)OC(=O)*; OBn = c1ccc(CO*)cc1

Columns and labels:
[1] = NCI Yeast Anticancer Drug Screen. Data for the rad50 strain (AID 155);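 further: 0% = growth of vehicle-only cultures of the same strain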; details: S. cerevisiae rad50 strain growth inhibition, hits give high values; at 50.0 µM unless noted
How it was run: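 Yeast carrying a defined DNA repair defect were exposed to test compounds, and growth was compared with vehicle-treated controls to give percent inhibition.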

[2] = NCI Yeast Anticancer Drug Screen. Data for the mec2-1 strain (AID 157); details: S. cerevisiae mec2-1 strain, hits give high values; at 50.0 µM unless noted
How it was run: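 Vehicle-treated cultures served as reference for growth inhibition of compound-exposed mec2-1 yeast.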

[3] = NCI Yeast Anticancer Drug Screen. Data for the sgs1 mgt1 strain (AID 161);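 further: 0% = growth of cultures given vehicle only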; details: S. cerevisiae sgs1 mgt1 strain, hits give high values; at 50.0 µM unless noted
How it was run: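 Read-out: growth inhibition vs vehicle controls. Cells: mutant yeast strain deficient in DNA damage repair.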

[4] = NCI Yeast Anticancer Drug Screen. Data for the cln2 rad14 strain (AID 165);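 further: 0% = growth equal to vehicle treated cultures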; details: S. cerevisiae cln2 rad14 strain, hits give high values; at 50.0 µM unless noted
How it was run: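 Each compound was tested on cln2 rad14 yeast. Inhibition of growth was calculated against vehicle-exposed controls.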

[5] = NCI Yeast Anticancer Drug Screen. Data for the bub3 strain (AID 167); details: S. cerevisiae bub3 mutant strain, hits give high values; at 50.0 µM unless noted
How it was run: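 Compounds were applied to a genetically altered yeast strain carrying a cell-cycle control defect. Growth inhibition was scored against vehicle-treated controls.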

[6] = NCI Yeast Anticancer Drug Screen. Data for the mlh1 rad18 strain (AID 175); details: S. cerevisiae mlh1 rad18 strain growth inhibition, hits give high values; at 50.0 µM unless noted
How it was run: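 Vehicle-treated cultures served as the reference for growth inhibition in a yeast strain carrying DNA damage repair alterations exposed to each compound.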

| SMILES | growth inhibition [1] | growth inhibition [2] | growth inhibition [3] | growth inhibition [4] | growth inhibition [5] | growth inhibition [6] |
| --- | --- | --- | --- | --- | --- | --- |
| O=C1OC(c2ccccc2)=N/C1=C/C=C/c1ccco1 | -10.9% | -5.45% | -6% | -9.75% | -1.6% | -40.3% |
| N=c1oc(-c2ccccc2)cc2ccccc12 | 29.8% | -9.4% | -12.3% | -45.8% | 15.6% | 11.7% |
| CCOC(=O)C(CCCCNC(=O)CC)NC(=O)CC (stereo unspecified) | 3.5% | 1.3% | 3.3% | 3.55% | 11.2% | 2.65% |
| COC(=O)C(Cc1ccccc1)N=Cc1c(O)c(O)c(C(C)C)c2cc(C)c(-c3c(C)cc4c(C(C)C)c(O)c(O)c(C=NC(Cc5ccccc5)C(=O)OC)c4c3O)c(O)c12 (stereo unspecified) | 19.7% | 9.7% | 11.7% | 17.1% | 16.1% | 4.75% |
| COc1cc2c[n+](C)c3c4cc(OC)c(OC)cc4c(OCc4ccccc4)cc3c2cc1OC | 86% (active) | 89.8% (active) | 88.1% (active) | 88.7% (active) | 87.5% (active) | 91.2% (active) |
| CC(C)CC(NC(=O)C(Cc1ccccc1)NC(=O)C(Cc1ccccc1)NC(=O)OC(C)(C)C)C(=O)OCc1ccccc1 (stereo not drawn) (Boc-Phe-Phe-Leu-OBn; configuration not given here) | -3.15% | -10.3% | -5.95% | -7.2% | 0.95% | 5.95% |
| CSCCSC | 10.2% | 4.6% | -0.1% | 13.4% | 3.4% | 3.65% |
| O=P1(NC23CC4CC(CC(C4)C2)C3)OC(CCl)=NC1c1ccc(C2N=C(CCl)OP2(=O)NC23CC4CC(CC(C4)C2)C3)cc1 (stereo unspecified) | -56.6% | -32.7% | -34.3% | -12.8% | -35.1% | -57.2% |
| O=C(c1ccccc1)c1cccc(C(=O)c2ccccc2)c1 | -2.1% | -11.3% | -12.9% | 4.65% | 7.35% | -16.6% |
| Nc1nnc2nc(CC(=O)c3ccc(Cl)c(Cl)c3)/c(=C/C(=O)c3ccc(Cl)c(Cl)c3)n12 | 11.5% | 12.3% | -12.3% | 17.2% | 1.7% | -10.2% |
| ClB1NB(Cl)NB(Cl)N1 | -9.45% | -33.8% | -9.95% | -7% | -11.9% | 3.55% |
| Cc1ncc([N+](=O)[O-])n1CC(O)Cn1cnc([N+](=O)[O-])n1 (stereo unspecified) | -19% | -6.5% | -1.75% | -4.2% | -4.35% | -31.4% |
| O=C1c2ccccc2C(=Cc2cccc([N+](=O)[O-])c2)c2ccccc21 | 15.6% | 18.4% | -6.35% | 9.75% | 4.2% | 0.6% |
| c1ccc(C(=NN=C(c2ccccc2)c2ccccc2)c2ccccc2)cc1 | 17.9% | 23.9% | 8.4% | 30.5% | 1.25% | 6.25% |
| O=C1COC(c2ccccc2O)=NN1Cc1ccccc1 | -14.6% | -0.3% | -5.3% | -4.75% | -8.6% | -1.1% |
| NC(=O)N/N=C(/Cc1nc2ccc(C(=O)c3ccccc3)cc2[nH]c1=O)C(=O)Nc1ccc(C(F)(F)F)cc1[N+](=O)[O-] | -7.85% | 7.35% | -7.85% | 0.8% | -33.6% | 5.05% |
| CCC(CC)/C(=N/Nc1ccc([N+](=O)[O-])cc1[N+](=O)[O-])C1=CCCCC1 | -8.3% | -12.1% | -5.1% | -24.1% | -7.3% | -15.7% |
| Cc1ccc(C(=O)/C=C/c2cccc3ccccc23)cc1 | 16.1% | 3.65% | 21.5% | 4.25% | 9.95% | 3.95% |
| CC(=O)Nc1ccc(CCCc2ccc([N+](=O)[O-])cc2)cc1 | 3.15% | 3.35% | -10.9% | -70.2% | 1.6% | 0% |
| COc1cc(CC(=O)O)ccc1OC(C)=O | 4.15% | 2.65% | -16.8% | -25.1% | 1.25% | -5.75% |
| CC1/C(=N\O)CC2C3(C)CCC2(C(C)C(=O)O)C(=O)C13 (stereo unspecified) | 4.75% | 9.1% | 2.2% | 8.55% | 8.9% | 20.6% |
